Compounds with a hit are over-represented: about 21% of the library has one in this group of screens.
HCMV inh = blocks human cytomegalovirus replication | HFF cells, HCMV-luciferase reporter, 72 h; stronger effect = lower value | activity change, negative = inhibition, % at 57.5 µM | hit rate 4.5% among 410,000 | AID 1259415; in the data active = activity change below about -60%; inconclusive = no clear call, values can overlap the other calls; inactive = above about -39%; note: % is set by controls: 0 for no effect and ±100 for the full control effect
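HFF cells seeded 16 h at 37C, treated with compounds, infected with luciferase-reporter HCMV at MOI 1 PFU/cell; luciferase read at 72 h post infection, normalized to buffer-only and Salinomycin controls.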
Pf growth 96h = P. falciparum growth inhibition at 96 hours; P. falciparum luciferase reporter growth, 96 h; Potency, µM (titrated, usually from 28.7 µM), for inactives: top-dose activity change, negative = inhibition, hits mostly inhibitors; hit rate 6.9% among 320,000; note: potency is the fitted concentration of half-maximal effect; % is set by controls: 0 for no effect and ±100 for the full control effect
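96 h incubation, 37 C, 5% CO2, of luciferase-reporter P. falciparum-infected RBCs (2% hematocrit, 0.05% parasitemia final) with test compounds; endpoint luminescence.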
Pf growth 48h = P. falciparum growth inhibition at 48 hours (one generation); hit rate 5.9% among 310,000; P. falciparum luciferase growth in erythrocytes, 48 h; AID 504832; Potency, µM (doses to about 28.7 µM), for the others: at the top dose activity change, negative = inhibition, hits mostly inhibitors; note: potency is the fitted concentration of half-maximal effect; % is set by controls: 0 for no effect and ±100 for the full control effect
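A one-generation exposure of luciferase-tagged malaria parasites in RPMI 1640/Albumax erythrocyte culture, 37 C and 5% CO2. Inhibition is inferred from decreased luminescence after adding detection reagent.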
HCV inhibitor = blocks hepatitis C virus; Huh7.5.1 HCVcc-Cre infection, luciferase reporter, 44 h; Potency, µM (highest dose often 41.8 µM), without a hit: at the highest dose activity change, negative = inhibition, actives largely listed as inhibitors; hit rate 3.4% among 340,000; note: potency is the fitted concentration of half-maximal effect; % is set by controls: 0 for no effect and ±100 for the full control effect
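Whole-lifecycle infectious HCVcc-Cre system; cells 1,000/well, compound then virus (~0.5 moi) added 4 h after plating, 44 h culture. Luciferase read 15 sec following 15 min substrate incubation, room temp.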
Shiga inhibitor = inhibitors of Shiga toxin in Vero cells | Vero cells, Shiga toxin protein synthesis inhibition reporter | inhibition, % at 38.7 µM | hit rate 9.2% among 290,000; in the data active = inhibition mostly above about 28%, no sharp cut-off; inactive = mostly below about 43%; note: 0% is about no effect
CHX counter = counter-screen hit for Shiga toxin inhibitors, cycloheximide | hit rate 12% among 300,000 | max response, % | cell reporter, cycloheximide protein synthesis inhibition counterscreen | AID 2314; in the data active = max response mostly above about 13%, no sharp cut-off; inactive = mostly below about 14%; note: read at 38.3 µM for the half of the compounds with a filed dose; 0% is about no effect
An asterisk follows results filed as active; ? = inconclusive; / = no result given. Unless noted, calls come from the whole dose curve; as a rule, active = well fitted inhibition curve with a large enough effect; inconclusive = small, poorly fitted or top-dose-only effect, or another doubt; inactive = no such curve, though single readings can be large or run the other way.

SMILES | HCMV inh | Pf growth 96h | Pf growth 48h | HCV inhibitor | Shiga inhibitor | CHX counter
CC(C)n1nnnc1C1c2ccccc2C(=O)N1CCCn1ccnc1 (stereo not drawn) | -15 | / | / | / | / | /
CC(C)[C@H](NC(=O)C1CCCC1)C(=O)N1CCC[C@H]1C(=O)NCCc1ccccc1Cl | -38 | / | / | / | / | /
Cc1ccc(NC(=O)/C(=C\c2ccc([N+](=O)[O-])cc2)NC(=O)c2ccccc2)cc1 | 25 | 5.2µM* | ? | -23% | 10 | -4
Oc1ccccc1-c1nc(/C=C/c2ccccc2)nn1-c1ccccc1 | ? | 0% | ? | -21% | 33 | 23*
O=C(COC(=O)/C=C/c1ccccc1)Nc1cccnc1Cl | -16 | 10% | 14% | 4% | / | /
COc1ccc(/C=N/NC(=S)Nc2ccccc2)cc1COc1ccc(Br)cc1 | 11 | 3.7µM* | ? | 1% | 36 | 9
CC1CN(S(=O)(=O)c2cccc(C(=O)NCc3ccccn3)c2)CC(C)O1 (stereo not drawn) | -24 | / | / | 3% | / | /
CN(C(=O)CSc1nc2sc3c(c2c(=O)n1C)CCC3)C1CCS(=O)(=O)C1 (stereo not drawn) | -10 | -20% | -25% | 1% | / | /
NC(=O)COC(=O)c1ccc(-c2ccccc2)cc1 | -62* | 29% | -2% | 7% | 64* | 17*
c1ccc(Cc2ccc(OCCN3CCOCC3)cc2)cc1 | -3 | 50% | 7% | -26% | 55* | 21*
O=C(Nc1ccc(Br)cn1)c1coc(=O)c(Br)c1 | 11 | 6% | 8% | 3% | 49* | 45*
O=C(Nc1cccc(O)c1)c1ccc(C(F)(F)F)cc1 | 9 | 180% | 123% | -21% | 69* | 30*
CCn1nc(C(=O)NC2=NCCS2)c2ccccc2c1=O | 65 | ? | / | ? | -11 | -1
Cc1nc2ccc(NC(=O)c3ccccc3)cc2s1 | 29 | 0% | 20% | 6% | 108* | 30*
Nc1ccc(-n2nc3ccccc3n2)cc1 | 70 | / | / | -12% | / | /
Cc1nc(SCCOc2ccc(F)cc2)c2ccccc2n1 | 0 | -1% | 49% | -3% | 79* | 25*
CC(C)CC(=O)Nc1ccc(C(=O)Nc2cccc(O)c2)cc1 | -18 | ? | 157% | -7% | 74* | 32*
O=[N+]([O-])c1ccc(S(=O)(=O)NCC(c2cccnc2)N2CCc3ccccc32)cc1 (stereo not drawn) | 2 | 15µM* | 12µM* | 18% | / | /
Fc1cccc(/C=N/N=C/c2cccc(F)c2)c1 | ? | 9% | ? | 12% | 112* | 31*
COc1ccc(CCC(=O)Nc2ccc(C)c(S(=O)(=O)N(C)C)c2)cc1OC | -77* | -7% | -2% | ? | -6 | -2
O=[N+]([O-])c1cccc(CSc2nnc3ccccn23)c1 | 15 | 1% | 12% | -5% | 44 | -2
O=C1N=C(N2CCCCC2)S/C1=C\c1ccc(Br)cc1 | -6 | ? | 65% | 3% | -16 | 1
CC1(C)C(=O)Nc2ccccc2N1C(=O)COC(=O)CSc1ccc(Cl)cc1 | -38 | 11% | -7% | 10% | / | /
CN(Cc1ccsc1)C(=O)Cn1cc(Br)ccc1=O | 43 | 83% | 102% | 17% | 78* | 29*
O=C(c1ccc2c(c1)N(Cc1ccc(F)cc1)CCS2)N1CCN(c2ccccc2)CC1 | -34 | / | / | / | / | /
COc1ccc(CN(C)c2nc(-c3cccnc3)nc3ccccc23)cc1OC | / | 19% | 16% | / | 15 | 10
CCOC(=O)[C@]12CCC=C1N(Cc1ccc3c(c1)OCO3)C(=O)[C@H](CC(=O)NCCCN1CCCC1=O)C2 | -13 | / | / | / | / | /
COc1ccccc1Nc1nnc(SCC(=O)Nc2nc(-c3ccc(F)cc3)cs2)s1 | -88* | 13µM* | 1% | -27% | -9 | 5
COc1ccc(CNC(=O)c2ccc(CSc3nc4ccncc4n3Cc3ccccc3F)cc2)cc1 | 0 | / | / | / | / | /

Screens deposited in PubChem by National Center for Advancing Translational Sciences (NCATS).
